Compound activity as filed in PubChem.
TDP1 cell CPT: qHTS for Inhibitors of human tyrosyl-DNA phosphodiesterase 1 (TDP1): qHTS in cells in presence of CPT. chicken DT40 Tdp1-/-;hTDP1 cells + 20 nM CPT, ATP luminescence, 48 h. Potency, µM (doses to about 46.2 µM), most hits filed as inhibitors. 12% of 420,000 active. AID 686979, 2013; note: nearly all actives have a fitted effect of over 55% in size
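Cell growth measured by CellTiter-Glo luminescence after a minimum 48 h, 37 C compound exposure with 20 nM CPT in Tdp1-knockout DT40 cells stably expressing hTDP1, seeded 400/well; qHTS titration format.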
TDP1 inh: qHTS Assay for Inhibitors of Tyrosyl-DNA Phosphodiesterase (TDP1). recombinant TDP1, AlphaScreen DNA substrate cleavage. Potency, µM (doses to about 130 µM), actives largely listed as inhibitors. 0.28% of 350,000 active; note: nearly all actives have a fitted effect of over 40% in size
Target sequence (Q9NUW8 whole entry, looked up): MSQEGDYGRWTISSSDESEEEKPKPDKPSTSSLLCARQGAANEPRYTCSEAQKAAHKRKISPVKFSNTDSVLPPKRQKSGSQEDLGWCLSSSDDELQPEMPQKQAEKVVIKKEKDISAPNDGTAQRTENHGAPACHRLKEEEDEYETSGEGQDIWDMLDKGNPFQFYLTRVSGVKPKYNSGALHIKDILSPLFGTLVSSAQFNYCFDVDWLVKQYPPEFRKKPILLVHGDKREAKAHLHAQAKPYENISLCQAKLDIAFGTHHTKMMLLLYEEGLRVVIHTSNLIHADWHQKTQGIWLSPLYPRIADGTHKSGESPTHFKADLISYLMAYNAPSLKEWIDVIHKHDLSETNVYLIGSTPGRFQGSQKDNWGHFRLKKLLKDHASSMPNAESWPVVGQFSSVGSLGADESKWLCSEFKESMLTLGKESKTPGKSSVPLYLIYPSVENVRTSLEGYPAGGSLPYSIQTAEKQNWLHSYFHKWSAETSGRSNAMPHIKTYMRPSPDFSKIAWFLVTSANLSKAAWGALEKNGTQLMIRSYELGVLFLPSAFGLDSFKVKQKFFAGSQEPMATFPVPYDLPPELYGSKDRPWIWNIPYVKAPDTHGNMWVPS
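Signal: AlphaScreen proximity between streptavidin donor and anti-FITC acceptor beads on intact substrate. Reaction: Tdp1 1 nM, substrate 15 nM final, 5 min RT after 15 min compound preincubation.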
TGFb inhibitor: qHTS for Inhibitors of TGF-b; HepG2 CAGA-GFP TGF-b/SMAD3 reporter, GFP fluorescence, 18 h; TGF-beta stimulated, 500 pg/mL final; 1.2% of 410,000 active; Potency, µM (top dose mostly 46.1 µM), actives largely listed as inhibitors; note: nearly all actives have a fitted effect of over 65% in size
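Using HEPG2 CAGA-GFP reporter cells at 1000 cells/well, we pinned test compounds, stimulated with recombinant TGF-beta (500 pg/mL final) and measured total well GFP after 18 h.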
TDP1 cell noCPT: qHTS for Inhibitors of human tyrosyl-DNA phosphodiesterase 1 (TDP1): qHTS in cells in absence of CPT; DT40 Tdp1-/- hTDP1 cells, no CPT, ATP luminescence, 48 h; Potency, µM (titrated, usually from 46.2 µM), hits mostly inhibitors; 15% of 420,000 active; AID 686978, 2013; note: nearly all actives have a fitted effect of over 55% in size
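Compound effects on proliferation are scored in DT40 Tdp1-/-;hTDP1 cells in the absence of CPT. ATP levels (CellTiter-Glo luminescence) are recorded after a ≥48 hr, 37 °C incubation.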
HepG2 tox: qHTS for Inhibitors of TGF-b: Cytotox Counterscreen | HepG2 CAGA-GFP viability, ATP luminescence, 18 h | 0.76% of 410,000 active | Potency, µM (titrated, usually from 46.1 µM), most hits filed as cytotoxic
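HepG2 CAGA-GFP cells (1000/well, DMEM with 1% FBS) received compound, then TGF-beta at 500 pg/mL final, and were incubated 18 hours at 37 degrees C. Viability was read by CellTiter-Glo luminescence. Media-only wells were set as complete cell-killing and DMSO as no toxicity.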
IL-1B inflam inh: qHTS for Inhibitors of Inflammasome Signaling: IL-1-beta AlphaLISA Primary Screen; THP-1 LPS/ATP IL-1B secretion, AlphaLISA, 16 h; stronger effect = lower value; activity change, % at 57.5 µM; 4.7% of 360,000 active; AID 743279, 2014; in the data active = activity change below about -50%; inconclusive = mostly about -30% to -49%
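Secreted IL-1B measured by AlphaLISA bead assay after 16 h compound exposure of THP-1 cells; compounds (final up to 57.5 uM) added 1 h before LPS (250 ng/mL) and ATP (1.25 mM) stimulation; lower signal means less secretion.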
Numbers stand for hits; - = inactive; ? = inconclusive; . = no result given; [ ] = remark or other dose. Only some compounds are listed: those with a hit (about 19% of all), similar ones and a draw of the others. Unless noted, calls come from the whole dose curve; as a rule, active = well fitted curve in the direction sought with a large enough effect; inconclusive = small, poorly fitted or top-dose-only effect, or another doubt; inactive = no such curve, though single readings can be large; an effect the other way counts as inactive or inconclusive.

SMILES	TDP1 cell CPT	TDP1 inh	TGFb inhibitor	TDP1 cell noCPT	HepG2 tox	IL-1B inflam inh
Cc1cc(C)cc(Nc2cc(C)nc3nncn23)c1	?	-	?	?	-	.
Cc1noc(C)c1-c1ccc(C(=O)N2CCN(C)CC2)c2occc12	?	.	-	-	-	-
CCNc1nc(Oc2ccc(Cl)cc2Cl)cc(C(F)(F)F)n1	?	-	-	?	-	-
C/C=C\C=C/C(=O)Nc1cccc(C2=NOC3(C2)C[C@@H](C(N)=O)N(C(=O)c2ccccc2)C3)c1 (stereo partly drawn)	.	-	.	.	.	.
COc1ccc(N(CC(=O)Nc2cc(Cl)ccc2OC)C2=NC3CS(=O)(=O)CC3S2)cc1 (stereo not drawn)	-	.	-	-	-	-
CN(Cc1ccccc1)C(=O)Cn1nnc(-c2ccccc2)c1COc1ccccc1	?	.	-	20.6µM	-	-
COc1ccccc1-c1c(C)c(C)nc(N)c1C#N	-	-	-	-	-	-
CCCN(CCC)S(=O)(=O)c1cc(Br)cc2c1N(C(=O)CC)CC2	9.2µM	-	-	10.3µM	-	-
Cc1cccc(NC2=C(NCCO)C(=O)c3ccccc3C2=O)c1	16µM	-	?	21µM	-	-57
Cc1ccc(C)c(S(=O)(=O)N2CCN(C(=O)C3CCN(C(=O)c4ccc(F)cc4)CC3)CC2)c1	?	.	-	?	-	-
Cc1noc(C)c1COC(=O)c1cc(=O)[nH]c2ccccc12	-	-	-	-	-	-
COc1ccc(NC(=O)C(=S)N2CCCC2)cc1	-	-	-	-	-	-
Cc1ncc(C)c2c([N+](=O)[O-])cccc12	-	.	-	23µM	-	?
C=CCSc1nnc(C2CCCN(Cc3ccccc3O)C2)n1C (stereo not drawn)	-	.	.	-	.	.
CCOc1ccc(CCNC(=O)CSC(=S)N2CCCC2)cc1OCC	21µM	-	-	?	-	-
CCOC(=O)c1cccc(Nc2nc(C(=O)OCC)nc3ccccc23)c1	4.11µM	-	-	3.26µM	-	.
Cc1cc2ccc(=O)oc2cc1OC[C@@H](O)C(C)(C)O	-	-	.	-	.	.
CC(=O)N1CCC(=NNc2ncc(C(F)(F)F)cc2Cl)CC1	?	-	-	?	-	-
Cc1ccc(OCC(=O)Nc2ccc3c(c2)nc(CCN2CCN(c4ccccn4)CC2)n3C)cc1	23.1µM	.	-	20.6µM	-	-
O=C(c1cccnc1)N1CCN(c2c(Cl)cccc2[N+](=O)[O-])CC1	-	-	-	8.2µM	-	-
COc1cc(F)c(S(=O)(=O)N2CCN(S(=O)(=O)c3cccc(NC(C)=O)c3)CC2)c(F)c1	.	-	.	.	.	.
COCC(=O)Nc1ccc2c(c1)[C@@H]1C[C@H](CC(=O)OC)O[C@@H](CO)[C@@H]1O2	-	.	-	-	-	-
COc1ccccc1NS(=O)(=O)c1cc(NC(=O)c2cccs2)ccc1N1CCOCC1	7.3µM	-	-	2.6µM	-	-
Fc1ccc(-c2nnc(CN3CCN(c4ccccn4)CC3)o2)cc1	-	-	-	-	-	.
CCNC(=O)c1ccccc1NC(=O)c1cccc(S(=O)(=O)N2CCC(C)CC2)c1	?	-	-	15µM	-	-
SMILES	TDP1 cell CPT	TDP1 inh	TGFb inhibitor	TDP1 cell noCPT	HepG2 tox	IL-1B inflam inh
Cc1cc(C)c2nc(N3CCCN(C(=O)c4ccco4)CC3)c(C#N)cc2c1	?	-	-	?	-	?
C/C(=N\NC(=O)c1nnn(-c2nonc2N)c1-c1ccccc1)c1ccccc1O	2.3µM	-	-	1.5µM	-	-
CCOC(=O)C1=C(C)N(c2ccccc2)C(=O)/C1=C\c1ccco1	?	-	-	?	-	-59
CCc1cc2c(=O)c(-c3ccc4c(c3)OCCO4)coc2cc1OC(=O)c1ccco1	?	-	-	21µM	-	-
CC(C)c1ccc(/C=C2\SC(=S)N(CCC(=O)NCCCn3ccnc3)C2=O)cc1	?	-	-	?	-	-
CC1=C(C(=O)N(C)C)CC(CC(=O)NC2CCCC2)C(=O)N1Cc1ccc(F)cc1 (stereo not drawn)	-	.	-	-	-	-
Cc1noc(C)c1S(=O)(=O)N1CCCCC1c1cc(C(=O)Nc2cccc3c2CCCC3)no1 (stereo not drawn)	?	.	-	21µM	-	-
Cc1ccc(C(C)C)c(OCC(=O)N/N=C/c2cccn2C)c1	?	.	?	15µM	-	-
COc1cc(-c2c(-c3ccc4c(c3)OCO4)noc2-c2ccsc2)ccc1F	?	.	-	?	-	-
Cc1ccc(NC(=O)COC(=O)c2cccnc2Cl)cc1S(=O)(=O)N1CCOCC1	-	-	-	-	-	-
Cc1onc(-c2ccccc2Cl)c1C(=O)NCc1ccccc1F	-	-	-	-	-	-
CCCCCn1c(=O)[nH]c2cc(C(=O)N3CCN(c4ccccc4F)CC3)ccc2c1=O	?	-	-	15µM	-	-
CC(C)OC(=O)CN1CCN(C2c3ccccc3-c3ccccc32)CC1	?	-	?	29µM	-	-
Cc1ccc2cc(C(c3nnnn3C3CCCC3)N(Cc3cccnc3)Cc3ccco3)c(=O)[nH]c2c1 (stereo not drawn)	?	-	?	?	-	?
Cc1cc(C(=O)Nc2ccccc2-c2nc(CNC(=O)C3COc4ccccc4O3)c(C)o2)c(C)o1 (stereo not drawn)	-[9.04 µM]	.	.	-	.	.
CCCn1c(SCC(=O)NCc2ccccc2)n[nH]c1=O	-	-	-	-	-	-
CN(CC(=O)Nc1cccc(S(=O)(=O)NC2=NCCCCC2)c1)Cc1ccc(C(C)(C)C)cc1	29µM	-	?	21µM	-	?
Cc1ccc2nc(-c3ccccn3)cc(C(=O)NCCc3ccc(F)cc3)c2c1	?	-	-	21µM	-	-
